High-throughput results as filed in PubChem.
Pol iota inh – blocks human DNA polymerase iota activity | Q9UNA4 | Pol iota fluorescent replication assay, 10 min | Potency, µM (highest dose often 115 µM), inactives show at the highest dose activity, negative = inhibition, hits mostly inhibitors | hit rate 1% among 390,000 | AID 588590
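Pol iota at 10 nM preincubated 15 min with compounds at room temperature; reaction started with fluorescent substrate, 50 nM final. Fluorescence read kinetically at 0 and 10 min; buffer-only wells as negative control.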
POLH inh – DNA polymerase eta (human) inhibition; Q9Y253; AID 588591; hit rate 1.2% among 390,000; Potency, µM (series often up to 114 µM), inactives show at the highest dose activity change, negative = inhibition, actives largely listed as inhibitors; recombinant Pol eta, fluorescent DNA replication assay; also: % is scaled to controls: 0 for no effect and ±100 for the full control effect
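Pol eta (10 nM) was preincubated with compounds for 15 min at room temperature, after which fluorescent replication substrate (50 nM final) was added to start the reaction. Fluorescence was read kinetically at 0 and 10 min.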
Pol kappa inh – inhibitors of human DNA polymerase kappa; purified Pol kappa, fluorescent DNA synthesis assay, 10 min; Potency, µM (series often up to 107 µM), for inactives: at the top dose activity, negative = inhibition, usual class: inhibitors; hit rate 0.53% among 400,000; also: % is scaled to controls: 0 for no effect and ±100 for the full control effect
Target sequence (Q9UBT6 whole entry, looked up): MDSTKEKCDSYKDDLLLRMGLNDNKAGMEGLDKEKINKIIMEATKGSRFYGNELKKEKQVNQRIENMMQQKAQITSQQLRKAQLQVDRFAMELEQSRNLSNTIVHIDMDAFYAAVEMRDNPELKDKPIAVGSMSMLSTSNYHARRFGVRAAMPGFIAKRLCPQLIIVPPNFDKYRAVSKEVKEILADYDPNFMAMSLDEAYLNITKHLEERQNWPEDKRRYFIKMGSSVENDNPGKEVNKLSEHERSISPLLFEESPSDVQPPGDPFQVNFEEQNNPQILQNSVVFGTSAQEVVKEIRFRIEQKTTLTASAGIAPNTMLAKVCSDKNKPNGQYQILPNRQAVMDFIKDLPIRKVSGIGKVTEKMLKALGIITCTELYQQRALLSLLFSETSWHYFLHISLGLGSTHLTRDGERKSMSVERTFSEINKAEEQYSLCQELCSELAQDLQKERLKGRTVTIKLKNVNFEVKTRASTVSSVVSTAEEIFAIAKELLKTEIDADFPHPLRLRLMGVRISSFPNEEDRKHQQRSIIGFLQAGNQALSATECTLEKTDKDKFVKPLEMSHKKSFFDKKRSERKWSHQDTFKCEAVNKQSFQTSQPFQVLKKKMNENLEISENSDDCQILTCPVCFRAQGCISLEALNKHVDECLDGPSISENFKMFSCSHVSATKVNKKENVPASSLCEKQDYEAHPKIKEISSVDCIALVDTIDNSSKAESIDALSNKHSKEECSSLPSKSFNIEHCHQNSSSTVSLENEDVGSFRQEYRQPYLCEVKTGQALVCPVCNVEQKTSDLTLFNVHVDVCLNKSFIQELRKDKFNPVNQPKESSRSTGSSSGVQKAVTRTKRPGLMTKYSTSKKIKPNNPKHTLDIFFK
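Activity was followed as the change in fluorescence between reads at 0 and 10 min after starting the reaction with 50 nM substrate. Beforehand, 10 nM polymerase had been preincubated with compound for 15 min at room temperature.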
WRN helicase inh – WRN helicase (human) inhibition | Q14191 | WRN helicase unwinding, fluorescent forked duplex, kinetic | Potency, µM (titrated, usually from 114 µM), for the others: at the top dose activity change, negative = inhibition, hits mostly inhibitors | hit rate 0.46% among 360,000; also: % is scaled to controls: 0 for no effect and ±100 for the full control effect; nearly all actives have a fitted effect of over 55% in size
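Enzyme (20 nM final) and test compound sit together 15 min at room temperature before substrate addition. Substrate is a single-forked duplex oligonucleotide (100 nM) labelled with fluorophore and quencher, with 2 mM ATP; helicase unwinding raises red fluorescence, read kinetically.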
POLB inh – blocks human DNA polymerase beta activity; P06746; Pol beta primer extension/strand displacement, fluorescence kinetic; Potency, µM (doses to about 114 µM), without a hit: at the top dose activity change, negative = inhibition, hits mostly inhibitors; hit rate 1.3% among 340,000; AID 485314; also: % is scaled to controls: 0 for no effect and ±100 for the full control effect
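Pol beta (10 nM) and compounds were preincubated 15 min at room temperature, then 50 nM substrate (final) started primer extension/strand displacement. Reads were taken at 0 and 10 min; concentration-response data were fitted to a four-parameter Hill equation.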
FEN1 inhibitor – blocks human flap endonuclease 1. hit rate 0.35% among 390,000. Recombinant FEN1 flap cleavage, fluorescence, 15 min. P39748. Potency, µM (doses to about 114 µM), for the others: at the top dose activity change, negative = inhibition, hits mostly inhibitors; also: % is scaled to controls: 0 for no effect and ±100 for the full control effect; nearly all actives have a fitted effect of over 65% in size
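With each library titrated from low to high concentration, compounds met 10 nM FEN1 for 15 min at room temperature before 50 nM substrate was added; readings at 0 and 15 min fed four-parameter Hill curve fits.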
* = called active by the depositor; ? = inconclusive; . = not tested or not shown; ! = not confirmed by another sample; [ ] = another dose, or the depositor's remark. Compounds with a hit are over-represented: about 2.4% of the library has one in this group of screens. Calls follow the shape of the dose curve; as a rule, active = well fitted curve in the direction sought with a large enough effect; inconclusive = small, poorly fitted or top-dose-only effect, or another doubt; inactive = no such curve, though single readings can be large; an effect the other way counts as inactive or inconclusive. Potency is read from the fitted curve at half-maximal effect.

SMILES | Pol iota inh | POLH inh | Pol kappa inh | WRN helicase inh | POLB inh | FEN1 inhibitor
S=c1[nH]nc(-c2ccccn2)n1/N=C/c1ccc(-c2ccccc2Br)o1 | 79µM* | -6% | 5% | -10% | 50µM* | -5%
CC(=O)Nc1ccn(C2OC(C(COC(C)=O)NC(=O)C(COCc3ccccc3)NC(=O)OC(C)(C)C)C(OC(C)=O)C2OC(C)=O)c(=O)n1 (configuration not stated) | 21% | . | -17% | . | . | 4%
COc1cccc(C2CC(c3cccs3)=NN2C(=O)CSc2nc3c(cnn3-c3ccc(F)cc3)c(=O)[nH]2)c1OC (configuration not stated) | -10% | 1% | 3% | 5% | 1% | 18µM*
C=C(CN(C)C)C(=O)c1ccc(C)cc1C | ? | -10% | -5% | 18µM* | . | -10%
CCN(CC)c1ccc(/C=C/c2ccc3ccc(OC)cc3[n+]2CC)cc1 | ? | -22% | -2% | 56µM* | -24% | 35µM*
Cc1cc2nc(C)n(CCCNC(=O)Nc3cccc4ccccc34)c2cc1C | ? | -3% | -23% | -17% | 40µM* | -12%
Cc1cccc(CSc2nc3c(sc4ccccc43)c(=O)n2CCC(=O)NC(C)C)c1 | 24% | -22% | -2% | . | 25µM* | -3%
COc1ccccc1-c1nnc2sc(COc3ccccc3)nn12 | -3%[58.9 µM] | -14% | -5% | -6% | 8% | -7%
O=C(CCc1ccc(O)c(O)c1)N/N=C/c1ccc2c(c1)OCO2 | 79µM* | 0% | ? | 0%[11.6 µM] | 71µM* | 1%
Cc1cc(/C=C/c2ccnc3ccccc23)ccc1N | ? | . | ? | . | . | -13%
CCOc1ccc(CCNC(=O)c2nnn(CC(=O)Nc3ccc(OC)cc3)c2N)cc1OCC | 25% | -5% | -5% | -4% | 16% | -7%
COc1ccc(S(=O)(=O)NCCSCc2ccco2)cc1OC | 45µM* | ? | -27% | -2%[11.6 µM] | 40µM* | -15%
Cc1ccccc1N=Cc1cc2c(cc1[N+](=O)[O-])OCO2 | 31% | -15% | -11% | -22%[57.1 µM] | 11% | -1%
CCOc1ccc(NC(=O)CN2CCN(Cc3ccccc3)S2(=O)=O)cc1 | 16% | -15% | 0%[60.1 µM] | . | 11% | -6%
Cc1cccc(NC(=O)CSc2nnc(-c3ccco3)c(-c3ccco3)n2)c1 | ? | 40µM* | 79µM* | 32µM* | 25µM* | -25%
CC(=O)Nc1c(C(=O)Nc2cccc(C)c2)nnn1-c1ccc(C)cc1 | -18% | -15% | 2% | . | 11% | -4%
CN(C)CC(O)Cn1c2ccc(Br)cc2c2cc(Br)ccc21 (configuration not stated) | . | . | 6%[19.4 µM] | . | . | .
CC1(C)Cc2c(C#N)c(N3CCN(C(=O)c4ccccc4)CC3)nc(-c3ccco3)c2CS1 | ? | 32µM* | -22% | ? | 28µM* | -15%
CCOC(=O)COc1c(Br)cc(C2NC(=O)NC(C)=C2C(C)=O)cc1OC (configuration not stated) | ? | 22µM* | ? | -18%[57.1 µM] | ? | -9%
S=c1[nH]nc(-c2ccncc2)n1/N=C/c1ccccc1 | 5% | -7% | -6% | -3% | 8% | -6%
O=C(/C=C/c1ccco1)Nc1nc(-c2ccccn2)cs1 | ? | ? | 32µM* | ? | 25µM* | 18µM*
Cc1ccc(S(=O)(=O)NNc2ccccc2)c(C)c1 | -10% | -6% | -8% | 50µM* | ? | 1%
C/C(N)=C(/C#N)C(=O)CSc1nnc(Nc2cccc(C)c2C)s1 | ? | -4% | -32% | -5%[11.6 µM] | -40% | 3%
N/C(=N\OC(=O)c1ccc2c(c1)OCO2)c1cccc([N+](=O)[O-])c1 | 11% | -19% | -7% | -18% | ? | 12%
NCc1ccccc1Sc1ccccc1CO | . | . | -3%[19.4 µM] | . | . | .
SMILES | Pol iota inh | POLH inh | Pol kappa inh | WRN helicase inh | POLB inh | FEN1 inhibitor
Cc1cccc(C2=N[C@@H](CC(C)C)CO2)c1 | . | . | -5% | . | . | .
O=C(NN=C1CCCC1)c1cc(Br)ccc1O | 17% | -8% | 5% | 4% | 16% | -3%
CCN1C(=O)CC(c2ccccc2)CC1=O | 79µM* | 5% | 6% | 3% | . | -1%
Cc1ccc(OCC(=O)c2ccc(Cl)s2)c([N+](=O)[O-])n1 | ? | ? | ? | -25% | 25µM* | -3%
O=c1c([N+](=O)[O-])c(O)c2cccc3c2n1CCC3 | -86% | 50µM* | ? | -12%[11.6 µM] | 35µM* | ?
CCCn1c(N)c(N(CCOC)C(=O)c2cc(-c3ccco3)nc3ccccc23)c(=O)[nH]c1=O | 56µM* | ? | -38% | -10% | 45µM* | -10%
COc1cccc(Cn2c(=O)c(-c3cccs3)nc3cnc(N4CCNCC4)nc32)c1 | . | . | -15%[60.1 µM] | . | . | .
O=C(CSc1ccccc1)Nc1ccc(C(=O)Nc2ccc(O)cc2)cc1 | -19% | -3% | -10% | -7% | 79µM* | -12%
C(=Nc1ccc(/C=C/c2ccnc3ccccc23)cc1)c1cccs1 | 39% | . | -23% | . | . | ?
CCn1cc(S(=O)(=O)c2ccc(OC)cc2)c(=O)c2cc(F)c(N3CCC(C)CC3)cc21 | 41% | -18% | ? | . | 9% | 9%
Cc1nc2nc(NC(=O)c3ccc(C(C)(C)C)cc3)[nH]n2c(=O)c1Cc1ccccc1 | 2% | -1% | -19% | . | -1% | -8%
COc1ccccc1/C=C1\SC(=S)N(C(C(=O)O)c2ccccc2)C1=O (configuration not stated) | 14% | -18% | -5% | -5% | -23% | -8%
O=C(NNC(=O)c1cccc(-n2cccc2)c1)c1ccc(F)cc1 | 50µM* | 14µM* | ? | ? | . | -17%
Nc1[nH]c(=S)[nH]c(=O)c1N=O | 4% | . | 9% | . | . | -3%
COc1cccc(Cn2c(=O)cnc3cnc(OC)nc32)c1 | . | . | 4%[60.1 µM] | . | . | .
